USP8 inh = inhibitors of human USP8 deubiquitinase; purified USP8, Ub-rhodamine cleavage fluorescence, 30 min; inhibition, % at 20 µM; 47,000 compounds, 4.2% hits
USP10 inh = blocks human USP10 ubiquitin-rhodamine cleavage. AID 1645856. inhibition, % at 20 µM. purified USP10, Ub-rhodamine fluorescence, 60 min. 47,000 compounds, 1.1% hits
UCHL1 inh = human UCHL1 deubiquitinase inhibition; P09936; purified UCHL1, Ub-rhodamine cleavage fluorescence; inhibition, % at 20 µM; 47,000 compounds, 0.2% hits; AID 1645859
USP7 block = blocks human USP7 ubiquitin-rhodamine cleavage | Q93009 | purified USP7, Ub-rhodamine cleavage fluorescence | inhibition, % at 20 µM | 47,000 compounds, 0.3% hits
Target sequence (Q93009 whole entry, looked up): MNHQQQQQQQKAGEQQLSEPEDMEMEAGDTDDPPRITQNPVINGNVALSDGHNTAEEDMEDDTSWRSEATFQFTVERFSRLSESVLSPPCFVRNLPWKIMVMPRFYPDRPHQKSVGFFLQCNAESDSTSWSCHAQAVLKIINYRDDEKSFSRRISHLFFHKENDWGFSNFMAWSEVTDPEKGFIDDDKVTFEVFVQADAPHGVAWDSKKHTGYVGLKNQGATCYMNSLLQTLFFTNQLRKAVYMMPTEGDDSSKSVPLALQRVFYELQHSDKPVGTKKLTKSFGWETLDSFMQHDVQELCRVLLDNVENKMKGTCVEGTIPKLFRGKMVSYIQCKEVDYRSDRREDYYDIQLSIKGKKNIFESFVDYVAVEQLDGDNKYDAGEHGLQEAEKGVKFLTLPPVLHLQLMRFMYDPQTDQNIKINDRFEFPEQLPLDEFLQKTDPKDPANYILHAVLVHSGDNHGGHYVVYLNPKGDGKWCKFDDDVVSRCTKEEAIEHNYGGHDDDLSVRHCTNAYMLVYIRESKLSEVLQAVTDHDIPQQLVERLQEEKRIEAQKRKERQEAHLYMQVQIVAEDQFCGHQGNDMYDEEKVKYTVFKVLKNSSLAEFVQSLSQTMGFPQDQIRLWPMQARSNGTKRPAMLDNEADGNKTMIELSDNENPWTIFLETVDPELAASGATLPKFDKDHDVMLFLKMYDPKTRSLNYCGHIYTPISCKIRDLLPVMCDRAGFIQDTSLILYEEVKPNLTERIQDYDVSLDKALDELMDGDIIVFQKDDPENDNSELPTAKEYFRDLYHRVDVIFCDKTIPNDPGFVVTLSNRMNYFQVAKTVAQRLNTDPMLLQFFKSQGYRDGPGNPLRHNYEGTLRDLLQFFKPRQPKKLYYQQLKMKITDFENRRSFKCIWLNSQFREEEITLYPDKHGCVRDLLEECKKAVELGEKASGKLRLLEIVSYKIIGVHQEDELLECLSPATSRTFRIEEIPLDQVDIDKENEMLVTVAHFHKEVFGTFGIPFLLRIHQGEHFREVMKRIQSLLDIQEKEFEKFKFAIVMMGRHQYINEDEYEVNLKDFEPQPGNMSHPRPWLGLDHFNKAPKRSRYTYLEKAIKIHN
The depositor's hits bear a star. Sampled rows, rich in hits. Any-hit rate of the full collection: about 4.6%. No stated cut-off is given here; in the data, active means inhibition above about 30%; inactive means the rest.

SMILES | USP8 inh | USP10 inh | UCHL1 inh | USP7 block
CC(c1ccccc1)N1CC(O)=C(c2nc3ccccc3s2)C1=N (configuration not stated) | 90* | 45* | 0 | 30*
O=C(NCCCN1CCc2ccccc2C1)c1cc2c(s1)CS(=O)(=O)C2 | 46* | -11 | -6 | 0
Cc1cc(NC(=O)Cn2c(=O)n(CCCCC(=O)NCc3ccco3)c(=O)c3ccccc32)ccc1Br | 84* | 60* | 1 | 5
Cc1ccccc1C(=O)Nc1ccc(Cc2ccc(NC(=O)c3ccccc3C)c(O)c2)cc1O | 43* | 2 | 0 | 4
Cn1c(SCC(=O)c2ccc(F)cc2)nnc1-c1cc2ccccc2o1 | 41* | 6 | -1 | 2
Cc1cc(=O)oc2cc(NC(=O)c3ccc(-n4cnnn4)cc3)ccc12 | 36* | -2 | 0 | 4
CCCN1CCN(C(=O)c2[nH]nc3c2COc2ccccc2-3)CC1 | 1 | 0 | 1 | 2
CC(C)CC(=O)N1CC(C(=O)Nc2ccc(F)cc2)C2(CCOCC2)C1 (configuration not stated) | 0 | -1 | 1 | 2
COc1ccccc1CNC(=O)Nc1cccc2ccccc12 | 71* | 5 | 0 | 1
O=C(NCC(c1ccc(Cl)cc1)N1CCOCC1)c1cc(-c2ccccc2)on1 (configuration not stated) | 12 | -2 | 4 | 0
O=c1c2cnc(N3CCCCC3)nc2ccn1CCc1ccccc1 | 17 | 7 | 6 | 28
Cc1cccc(C)c1OCCN1C(=O)C2CN(C(N)=O)CCN2C1=O (configuration not stated) | 1 | 0 | 3 | 0
Fc1ccc(Cc2nc(-c3ccc4nncn4c3)no2)cc1 | 1 | -1 | 1 | -2
COc1ccc(CCNC(=O)c2ccc3c(c2)SC2=NS(=O)(=O)CCN23)cc1 | 35* | 8 | -2 | 3
Cc1noc(NS(=O)(=O)c2ccc(NC(=O)CSc3ccc4ccccc4c3)cc2)c1C | 68* | 28 | 9 | 13
Cc1c(Cl)cccc1NC(=O)C1Cc2ccccc2CN1C(=O)c1ccccc1 (configuration not stated) | 18 | 0 | 5 | -33
CCCC(=O)N1CCC2(CC1)Nc1ccccc1NC2=O | 87* | -2 | 9 | -5
O=C(CCCn1c(=O)c2ccccc2n(Cc2cc(=O)n3ccccc3n2)c1=O)NCc1ccco1 | -19 | -3 | 0 | -5
Cc1ccc(C(=O)NCC(c2ccccc2Cl)c2c[nH]c3ccccc23)cc1 (configuration not stated) | 11 | 4 | 8 | 14
CC(C)(C)N(Cc1ccccc1)C(=O)Cn1cnc(S(=O)(=O)N2CCCC2)c1 | -3 | 1 | -2 | -2
Cc1nc(NCc2ccccn2)c2cc(-c3ccccc3)sc2n1 | 30* | -1 | 0 | 3
N#Cc1cccc(NC(=O)Nc2cccn(Cc3ccccc3F)c2=O)c1 | 94* | 71* | 35* | -63
Cc1ccc2[nH]c(=O)c(-c3noc(CCC(=O)N4CCCC4)n3)cc2c1 | -10 | 1 | 1 | 3
CN1[C@@H](CCC(=O)N2CCC(O)CC2)CNC(=O)[C@@H]2[C@H]1CCN2Cc1ccc(F)cc1 | 38* | -4 | 10 | -2
Cc1ccc(Cn2nnc3c(=O)[nH]c(C4CCN(C(=O)c5ccccc5)CC4)nc32)cc1 | 14 | 10 | 2 | -16
SMILES | USP8 inh | USP10 inh | UCHL1 inh | USP7 block
O=C(c1cc(-c2ccccc2)c(N2CCOCC2)s1)N1CCN(c2ccccc2O)CC1 | 3 | 5 | 6 | -2
COc1ccc(CC(=O)N2CCC3(CC2)NCCc2[nH]cnc23)cc1 | 24 | -5 | 0 | 2
Nc1cccnc1Sc1ccccn1 | 40* | -5 | -27 | -57
CC(C)(C)n1ncc2c(=O)n(CC(=O)N3CCCc4ccccc43)cnc21 | 3 | -6 | -2 | 45*
CCN(CCCNC(=O)c1ccc(Cn2c(=O)[nH]c3ccccc3c2=O)cc1)c1ccccc1 | 6 | 16 | 1 | 6
Cc1ccccc1NC(=O)c1cc(S(=O)(=O)N2CCCCCC2)ccc1Cl | 27 | 5 | 2 | 11
CC(=O)O[C@@H](C/C=C(\C)C(=O)O)[C@@H](C)[C@H]1C[C@H](OC(C)=O)[C@@]2(C)C3=CC[C@H]4C(C)(C)[C@H](O)CC[C@]4(C)C3=CC[C@]12C | 13 | 52* | 3 | 14

Screening data (PubChem)
